From PubChem BioAssay (NCATS)
Records with an inconclusive call do not appear. The source made the active and inactive calls. Unless noted, the call rests on the fitted dose curve; in most records, active means well fitted curve in the direction sought with a large enough effect; inconclusive means small, poorly fitted or top-dose-only effect, or another doubt; inactive means no such curve, though single readings can be large; an effect the other way counts as inactive or inconclusive.

Legend:
[1] = AP1 Signaling Pathway (AID 357; active means well fitted curve in either direction with a large enough effect, not every such curve was filed as active;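 further: ME-180 reporter cells stimulated with EGF at its EC50 level; on the % scale 0 is the no-effect control and ±100 the full control effect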); settings: ME-180 AP-1-bla reporter, EGF-induced, beta-lactamase ratio, 5 h; at 38 µM (top of the series)
In short: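 Read-out was the 460nm/530nm emission ratio (excitation 405nm) after CCF4 loading for 2.5 hours at room temperature. Cells carried an AP-1-driven beta-lactamase reporter, were stimulated with EC50 EGF plus compound for 5 hours, and AC50 values came from titrations.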

[2] = biological target: Cytochrome P450 1A2 (Homo sapiens) (UniProt P05177); test: p450-cyp1a2 (AID 410; calls by dose curve;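 further: -100% = full effect of reference inhibitor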)
In short: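 Luminescent readout of luciferin formed from Luciferin-ME by human CYP1A2; data normalized against complete inhibition by 57 uM furafylline. Enzyme 20nM, substrate 100uM at Km, 100mM KPO4 buffer, 60 min reaction at room temperature.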

[3] = Stat Signaling Pathway (AID 446; active means well fitted curve in either direction with a large enough effect, not every such curve was filed as active;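 further: ME-180 cervical cancer cells given 40 pM IL-6 alongside compound; SIE-controlled beta-lactamase reporter measured as 460/530 nm FRET emission ratio; on the % scale 0 is the no-effect control and ±100 the full control effect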); settings: ME-180 SIE beta-lactamase reporter, IL-6 stimulated, 5 h; at 38 µM (top of the series)
In short: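 ME-180 cells carrying a SIE-driven beta-lactamase reporter are stimulated with 40 pM IL-6 for 5 h at 37C in the presence of compound. The 460/530 nm FRET substrate ratio is read after 2.5 h at RT. Data are normalised to 300 pM IL-6 and to 125 nM JAK inhibitor controls.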

[4] = biological target: Glucocorticoid receptor (Homo sapiens) (UniProt P04150); test: GR-GFP Redistribution (AID 450;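 active means compounds whose dose series gives a full or clear partial fitted curve of increased nuclear translocation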; further: potency means the concentration at half of the fitted maximal effect); settings: U2OS GR-GFP nuclear translocation, laser cytometry, 2 h
[5] = biological target: Glucocorticoid receptor (Homo sapiens) (UniProt P04150); test: GR-EFC Redistribution (AID 451; calls by dose curve; further: potency means the concentration at half of the fitted maximal effect); settings: CHO-K1 GR-EFC translocation, beta-gal luminescence, 2 h
In short: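 CHO-K1 cells stably expressing nuclear-localized β-gal enzyme acceptor and GR fused C-terminally to the enzyme donor fragment; ligand-driven nuclear translocation restores β-gal by complementation. Compounds titrated up to 46 uM final, 2 h at 37 °C; luminescence read.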

[6] = biological target: Mitogen-activated protein kinase 10 (Mus musculus) (UniProt Q61831); test: JNK3 AlphaScreen Assay (AID 530; active means well fitted curve in either direction with a large enough effect, not every such curve was filed as active;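 further: kinase came from lysate of stimulated human HepG2 cells; signal reports phosphorylation of biotinylated GST-cJun 1-79 at Ser73 with 10 µM ATP; on the % scale 0 is the no-effect control and ±100 the full control effect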)
In short: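 Inhibitors reduce antibody binding to phosphorylated biotin-cJun, lowering AlphaScreen luminescence. Lysates from HepG2 cells pre-activated by IL-1beta plus TNF-alpha supplied JNK3; compounds were titrated.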

[7] = biological target: 3',5'-cyclic-AMP phosphodiesterase 4B (Homo sapiens) (UniProt Q07343); test: qHTS Assay for Inhibitors of PDE-IV (AID 607; active means well fitted activation curve with a large enough effect in the main read-out, with a control signal flat, not every such curve was filed as active; further: % of control where 0% means no effect)
In short: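 HEK293 ACTOne cells with CNG channel (1000/well), endogenous PDE4; membrane potential dye, compounds up to 22.9 uM final. Fluorescence Ex 535/Em 590; RO 20-1724 (100 uM final) as reference.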

[8] = biological target: Guanine nucleotide-binding protein G(i) subunit alpha-1 (Homo sapiens) (UniProt P63096); test: qHTS Assay for Inhibitors of RGS12 GoLoco Motif Activity (Green Fluorophore) (AID 879);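 further: 0% = labeled peptide with Gαi1 and full inhibition = labeled peptide alone without protein; negative values mean loss of peptide binding seen as reduced polarization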
In short: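 Fluorescence polarization assay: 50 nM Gαi1 with 10 nM FITC-labeled RGS12 GoLoco peptide in 10 mM Tris pH 7.5, 150 mM NaCl, 0.1 mM GDP, 0.05% NP40, 10 min at room temperature with compound.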

[9] = biological target: Cytochrome P450 2D6 (Homo sapiens) (UniProt P10635); test: qHTS Assay for Inhibitors and Substrates of Cytochrome P450 2D6 (AID 891); further: potency means the concentration at half of the fitted maximal effect; nearly all actives have a fitted effect of over 60% in size
In short: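 Human CYP2D6 (5 nM) with 30 uM Luciferin-ME EGE (at Km) in 100 mM KPO4, compound preincubated 10 min, then NADPH regeneration system for 60 min at room temperature. Luciferin read by luminescence; normalized to 1.43 uM quinidine.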

[10] = biological target: Muscarinic acetylcholine receptor M1 (Rattus norvegicus) (UniProt P08482); test: qHTS Assay for Antagonists of Acetylcholine Muscarinic M1 Receptor: Measurement of IP-One Response (AID 944); further: potency means the concentration at half of the fitted maximal effect; nearly all actives have a fitted effect of over 75% in size
In short: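 M1-CHO (rat), 2000 cells/well, overnight recovery; cpd 10 min; carbachol EC80 (200 nM), 30 min, HEPES buffer + 50 mM LiCl pH 7.4; IP-One HTRF, Ex 337, Em 620/665 nm.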

[11] = biological target: Pyruvate kinase (Leishmania mexicana) (UniProt Q27686); test: qHTS Validation Assay for Inhibitors of Leishmania Mexicana Pyruvate Kinase (AID 945);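 further: 0% = DMSO only neutral control wells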
In short: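 The enzyme is a highly purified E451W mutant of LmPYK used at 0.2 nM. It converts 0.5 mM PEP and 0.1 mM ADP over 1 h at room temperature; product ATP is quantified by luciferase luminescence relative to DMSO controls.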

[12] = biological target: Pyruvate kinase PKM (Homo sapiens) (UniProt P14618); test: qHTS Assay for Activators of Human Muscle Pyruvate Kinase (AID 954; active means well fitted curve in the direction sought with a large enough effect, not every such curve was filed as active;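 further: 0% = uninhibited enzyme and -100% = no enzyme or full thiadiazolimine inhibition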)
In short: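 Purified human PKM2 (0.1 nM) with 0.5 mM PEP (Km) and 0.1 mM ADP in 50 mM imidazole pH 7.2, KCl, MgCl2, 1 h at room temperature; ATP formed read by coupled luciferase luminescence. Normalized to no-enzyme/110 uM thiadiazolimine inhibition; 0.3 nM enzyme column for activation.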

[13] = Validation of Assay for Modulators of Lamin A Splicing (AID 1459; active means well fitted curve in the direction sought with a large enough effect in the signal ratio; the % refers to the signal ratio;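 further: cells exposed to compound for two days before reading; 0% is about no effect; ratio rise marks activators and ratio drop marks inhibitors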)
In short: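 Splicing correction is reported by an EGFP-containing lamin A minigene in stably transfected S3 HeLa cells, while DsRed2 controls for viability and nonspecific signal. Cells are exposed to compounds for 48 hrs before the GFP over RFP ratio is taken.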

[14] = qHTS Assay for Lipid Storage Modulators (AID 1519; calls by dose curve); settings: Drosophila S3 cells, BODIPY lipid droplet/cell ratio, laser cytometry, cells loaded with oleic acid
In short: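 Cells seeded at 5,000 per well were treated with compounds over a concentration series and loaded with oleic acid (400 uM, as added). Lipid droplet fluorescence (488 nm excitation, 500-530 nm channel) was read by laser-scanning cytometry and normalized to 20 uM Triacsin C.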

[15] = Counterscreen for APE1 Inhibitors: Fluorescent Dye Displacement Validation Assay (AID 1707);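 further: plate controls were ThO with dsDNA and no compound for no effect and ThO without dsDNA for full effect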
In short: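 Thiazole Orange (250 nM) bound to 50 nM TAMRA-labelled dsDNA with tetrahydrofuran abasic site; displacement by DNA-binding compounds lowers fluorescence. Buffer 50 mM Tris-HCl pH 7.5, 50 mM NaCl, 2 mM MgCl2, 0.01% Tween-20; endpoint read at 480/540 nm.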

[16] = biological target: Endonuclease 4 (Escherichia coli (strain K12)) (UniProt P0A6C1); test: Counterscreen for APE1 Inhibitors: qHTS Validation Assay for Inhibitors of Endonuclease IV (AID 1708); further: on the % scale 0 is the no-effect control and ±100 the full control effect
In short: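 Concentration-response counterscreen run identically to the APE1 assay: 15 min room-temperature preincubation of 2 nM enzyme with compound, reaction started with 50 nM quenched abasic DNA, progress taken from kinetic fluorescence.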

[17] = qHTS for differential inhibitors of proliferation of Plasmodium falciparum line 7G8 (AID 1815);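 further: potency means the concentration at half of the fitted maximal effect; parasite growth measured after three days of incubation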
[18] = qHTS for differential inhibitors of proliferation of Plasmodium falciparum line D10 (AID 1877);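 further: parasites grown with compound for 72 h before DNA staining; plate controls were vehicle wells for no effect and reference inhibitor wells for full effect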
[19] = qHTS for differential inhibitors of proliferation of Plasmodium falciparum line W2 (AID 1883); settings: Potency: Plasmodium falciparum W2 proliferation inhibition;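 further: potency means the concentration at half of the fitted maximal effect; parasites grown with compound for 72 h before lysis and staining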
[20] = biological target: Ferritin light chain (Equus caballus) (UniProt P02791); test: qHTS Validation Assay for Identification of Novel General Anesthetics (AID 2323); further: on the % scale 0 is the no-effect control and ±100 the full control effect
In short: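 Apoferritin from horse spleen (10 uM) was mixed with 1-aminoanthracene at 50% saturation in PBS, then compounds were added. After 10 min at room temperature, fluorescence was read (ex 380 nm, em 535 nm) and normalized to free-probe and complex controls.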

[21] = biological target: ATP-dependent DNA helicase Q1 (Homo sapiens) (UniProt P46063); test: qHTS Validation Assay for Inhibitors of RecQ-Like Dna Helicase 1 (RECQ1) (AID 2353);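 further: plate controls were DMSO vehicle for no effect and enzyme-free control for full effect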
In short: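 50 nM RECQ1T1 preincubated 15 min with compound in Tris pH 8.0 buffer with MgCl2, DTT, Tween-20 and 2.5 ug/ml poly(dI-dC); started with 200 nM TAMRA/BHQ-2 forked duplex and 2 mM ATP. Unwinding read as fluorescence (525/598 nm), two reads 2 h apart.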

[22] = Cytometric Cell-Based qHTS for Inhibitors of the mTORC1 Signaling Pathway in MEF (Tsc2-/-, p53-/-) Cells (AID 2660);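 further: percent of cells above a phospho-rpS6 to PI ratio cutoff in each well; plate controls were DMSO for no effect and rapamycin for full effect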
In short: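 Tsc2-/-, p53-/- MEFs (empty vector) exposed to compound 24 h at 37 C, fixed, stained with Alexa-488 anti-phospho-rpS6 Ser235/236 and propidium iodide. Acumen laser scanning; phospho-S6/PI ratio thresholded against 7.5 nM rapamycin, reported as % positive cells.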

[23] = High Content Imaging Cell-Based qHTS for Inhibitors of the mTORC1 Signaling Pathway in MEF (Tsc2-/-, p53-/-) Cells (AID 2666); settings: at 38.3 µM (top of the series);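 further: percent of cells scored positive for phospho-rpS6 Ser235/236 immunostaining by imaging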
In short: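 Read-out: % positive cells per well, with thresholds from highest- and lowest-signal wells, based on phospho-rpS6 (Ser235/236) intensity normalized to Hoechst nuclear stain. Cells: Tsc2-/-, p53-/- MEFs carrying empty vector; compound 24 hrs, 37 degree Celsius.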

[24] = High Content Imaging Cell-Based qHTS for Inhibitors of the mTORC1 Signaling Pathway in MEF Cells (AID 2667);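 further: Tsc2-/- p53-/- MEFs stably re-expressing wild-type Tsc2 exposed 24 h; plate controls were DMSO wells for no effect and rapamycin control wells for full effect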
In short: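 MEF (Tsc2-/-, p53-/-, WT Tsc2 re-expressed); cpd 24 h, 37 °C; PFA fix; Alexa-488 anti-p-rpS6 Ser235/236, PI, Hoechst; IN Cell imaging; Hoechst/Alexa-488 intensity ratio; % active cells, thresholds set from rapamycin and DMSO wells.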

[25] = Cytometry Cell-Based qHTS for Inhibitors of the mTORC1 Signaling Pathway in MEF cells (AID 2668);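 further: Tsc2-/- p53-/- mouse embryonic fibroblasts stably re-expressing wild-type Tsc2; percent cells positive for phospho-rpS6 Ser235/236 relative to propidium iodide stain; plate controls were DMSO wells for no effect and 7.5 nM rapamycin control wells for full effect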
In short: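 Pathway inhibition in WT Tsc2-rescued Tsc2-/-, p53-/- MEFs is measured as the Alexa-488 phospho-rpS6 to propidium iodide intensity ratio after 24 hrs of compound at 37 degree Celsius. PI-stained cell number gives viability.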

[26] = Validation screen for small molecules that induce DNA re-replication in MCF 10A normal breast cells (AID 463097); further: 0% is about no effect; nearly all actives have a fitted effect of over 60% in size
In short: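 DNA re-replication was detected as a rise in nuclei with elevated Hoechst fluorescence after a 48 hr compound exposure of MCF 10A cells at 37 C.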

[27] = biological target: Ubiquitin carboxyl-terminal hydrolase 2 (Homo sapiens) (UniProt O75604); test: qHTS Validation Assay for Inhibitors of Ubiquitin-specific Protease USP2a Using CHOP2 as the Reporter (AID 463106);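 further: plate controls were DMSO for no effect and full inhibition by NEM for full effect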
In short: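 USP2 core (10nM final) was preincubated with compound for 30min at RT in 20mM Tris-HCl pH 8.0, 2mM CaCl2, 2mM beta-mercaptoethanol, 0.05% CHAPS. Ub-CHOP2 and reporter substrate (25nM each) were added, and fluorescence (Ex 485/Em 531nm) was read after 60min.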

[28] = biological target: Tumor susceptibility gene 101 protein (Homo sapiens) (UniProt Q99816); test: qHTS Validation Assay for Iinhibitors of HIV-1 Budding by Blocking the Interaction of PTAP/TSG101 (AID 485342; calls by dose curve; further: 0% is about no effect)
In short: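 Fluorescence anisotropy measured PTAP-Tsg101 interaction. Final concentrations were 10 uM protein domain and 50 nM labeled peptide, equilibrated 20 min at room temperature.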

[29] = qHTS Validation Assay to Find Inhibitors of Chronic Active B-Cell Receptor Signaling (AID 485345; active means well fitted curve in the direction sought with a large enough effect in the main read-out, with a control signal flat, not every such curve was filed as active;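 further: 0% = untreated basal cells and 100% = 10 µM MG-132 proteasome inhibitor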)
In short: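 TMD8 ABC-DLBCL cells with dox-inducible green luciferase–IκBα fusion and red native luciferase; compounds 46 uM–3 nM, 4 h at 37C with doxycycline in 0.5% FBS IMDM. Green/red ratio normalized to basal and 10 uM MG-132.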

[30] = biological target: Beta-2 adrenergic receptor (Homo sapiens) (UniProt P07550); test: qHTS validation assay of beta-arrestin-biased ligands of beta2-adrenergic receptor (AID 485366); further: 0% is about no effect
In short: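 Tango cells expressing recombinant beta2-AR and beta-arrestin with tTA-driven luciferase, in DMEM with 1% FBS. Compounds were titrated up to 46 microM for 18 hr at 37 degrees C. Luminescence was read 15 min after substrate; curves were fitted and class-assigned.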

[31] = Quantitative high throughput screen for delayed death inhibitors of the malarial parasite plastid, 96 hour incubation (AID 488745);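 further: luciferase-expressing P. falciparum in erythrocytes at 2% hematocrit and 0.1% parasitemia; on the % scale 0 is the no-effect control and ±100 the full control effect; nearly all actives have a fitted effect of over 70% in size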
In short: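 Infected erythrocytes were added to compound in Albumax-supplemented RPMI 1640 at 0.1% parasitemia and 2% hematocrit (final), incubated 96 h at 37 C under 5% CO2, then luciferase reagent was added and luminescence measured.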

[32] = Quantitative high throughput screen for delayed death inhibitors of the malarial parasite plastid, 48 hour incubation (AID 488752); further: on the % scale 0 is the no-effect control and ±100 the full control effect; nearly all actives have a fitted effect of over 65% in size
In short: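 Readout is firefly luciferase luminescence from a reporter integrated into the parasite genome, with lower signal taken as inhibited growth. Infected red cells (0.1% parasitemia, 2% hematocrit final) are cultured with compound for one 48 h cycle at 37 C.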

Chain of Glucocorticoid receptor (Homo sapiens) (P04150 whole entry, looked up, the tested form may be a part): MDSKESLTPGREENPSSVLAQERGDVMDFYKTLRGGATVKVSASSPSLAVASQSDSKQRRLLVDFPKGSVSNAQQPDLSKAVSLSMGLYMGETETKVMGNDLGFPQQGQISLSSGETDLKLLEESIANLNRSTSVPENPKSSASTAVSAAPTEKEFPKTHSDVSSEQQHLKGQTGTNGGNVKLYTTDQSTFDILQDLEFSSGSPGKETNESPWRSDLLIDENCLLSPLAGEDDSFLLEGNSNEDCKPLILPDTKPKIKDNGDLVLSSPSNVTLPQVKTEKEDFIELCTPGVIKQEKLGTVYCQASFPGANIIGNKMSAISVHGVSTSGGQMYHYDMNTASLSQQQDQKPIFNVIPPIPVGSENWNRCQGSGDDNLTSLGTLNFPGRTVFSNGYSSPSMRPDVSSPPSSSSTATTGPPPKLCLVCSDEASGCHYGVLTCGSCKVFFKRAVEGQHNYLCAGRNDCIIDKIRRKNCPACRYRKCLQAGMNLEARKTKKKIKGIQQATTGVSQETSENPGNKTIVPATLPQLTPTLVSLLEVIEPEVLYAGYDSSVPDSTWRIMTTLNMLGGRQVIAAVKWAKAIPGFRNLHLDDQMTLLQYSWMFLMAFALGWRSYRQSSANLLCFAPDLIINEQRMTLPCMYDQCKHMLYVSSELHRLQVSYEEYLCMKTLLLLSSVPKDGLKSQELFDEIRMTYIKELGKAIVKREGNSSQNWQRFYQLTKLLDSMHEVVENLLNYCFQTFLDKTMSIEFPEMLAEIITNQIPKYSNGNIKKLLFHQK
Chain of Cytochrome P450 2D6 (Homo sapiens) (P10635 whole entry, looked up): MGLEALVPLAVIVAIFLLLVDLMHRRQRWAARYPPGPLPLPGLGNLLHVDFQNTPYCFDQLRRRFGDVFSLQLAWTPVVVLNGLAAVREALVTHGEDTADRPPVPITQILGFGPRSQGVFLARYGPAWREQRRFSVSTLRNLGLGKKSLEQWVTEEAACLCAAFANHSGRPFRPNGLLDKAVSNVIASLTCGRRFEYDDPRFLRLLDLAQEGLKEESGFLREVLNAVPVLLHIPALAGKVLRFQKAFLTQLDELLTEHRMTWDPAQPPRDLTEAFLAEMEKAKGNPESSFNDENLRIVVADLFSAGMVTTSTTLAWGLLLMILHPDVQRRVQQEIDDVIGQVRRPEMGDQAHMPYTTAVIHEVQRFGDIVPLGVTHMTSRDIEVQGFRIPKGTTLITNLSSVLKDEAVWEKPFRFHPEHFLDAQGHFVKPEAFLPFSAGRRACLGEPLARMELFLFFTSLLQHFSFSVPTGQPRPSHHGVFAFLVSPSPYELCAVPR
Chain of Ferritin light chain (Equus caballus) (P02791 2-175 limits assumed): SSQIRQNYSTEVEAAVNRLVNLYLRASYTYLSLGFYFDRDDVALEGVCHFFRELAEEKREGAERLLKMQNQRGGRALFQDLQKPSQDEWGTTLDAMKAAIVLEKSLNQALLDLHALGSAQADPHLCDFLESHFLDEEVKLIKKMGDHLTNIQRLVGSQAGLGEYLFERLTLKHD
Chain of Ubiquitin carboxyl-terminal hydrolase 2 (Homo sapiens) (O75604 whole entry, looked up): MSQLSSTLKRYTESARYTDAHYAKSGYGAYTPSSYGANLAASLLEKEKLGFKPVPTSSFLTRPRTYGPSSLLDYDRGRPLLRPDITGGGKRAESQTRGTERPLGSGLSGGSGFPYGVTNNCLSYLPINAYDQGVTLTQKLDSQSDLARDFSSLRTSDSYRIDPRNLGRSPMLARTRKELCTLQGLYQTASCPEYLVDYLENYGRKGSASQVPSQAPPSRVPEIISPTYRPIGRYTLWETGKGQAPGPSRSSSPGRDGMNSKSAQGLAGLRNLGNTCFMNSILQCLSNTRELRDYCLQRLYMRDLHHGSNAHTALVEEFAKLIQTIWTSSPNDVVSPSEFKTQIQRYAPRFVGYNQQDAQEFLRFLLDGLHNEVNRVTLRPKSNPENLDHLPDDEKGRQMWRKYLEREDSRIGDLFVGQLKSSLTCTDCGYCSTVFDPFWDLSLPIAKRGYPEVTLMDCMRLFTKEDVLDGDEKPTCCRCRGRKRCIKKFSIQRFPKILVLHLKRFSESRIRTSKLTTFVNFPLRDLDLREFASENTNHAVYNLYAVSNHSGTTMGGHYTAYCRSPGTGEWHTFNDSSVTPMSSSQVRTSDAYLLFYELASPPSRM
Chain of Muscarinic acetylcholine receptor M1 (Rattus norvegicus) (P08482 whole entry, looked up): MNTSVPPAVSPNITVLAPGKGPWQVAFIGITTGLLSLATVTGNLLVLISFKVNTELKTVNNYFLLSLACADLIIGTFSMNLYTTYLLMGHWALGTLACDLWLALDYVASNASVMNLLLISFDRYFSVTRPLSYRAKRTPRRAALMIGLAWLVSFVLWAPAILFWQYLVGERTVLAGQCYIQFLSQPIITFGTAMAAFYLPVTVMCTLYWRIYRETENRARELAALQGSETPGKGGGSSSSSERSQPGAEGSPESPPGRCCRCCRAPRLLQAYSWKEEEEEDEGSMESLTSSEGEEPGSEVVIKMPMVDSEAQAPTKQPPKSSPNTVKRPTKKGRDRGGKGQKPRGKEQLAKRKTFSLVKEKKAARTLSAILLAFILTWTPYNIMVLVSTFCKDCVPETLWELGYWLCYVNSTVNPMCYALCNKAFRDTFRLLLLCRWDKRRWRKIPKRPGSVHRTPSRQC
Chain of Beta-2 adrenergic receptor (Homo sapiens) (P07550 whole entry, looked up): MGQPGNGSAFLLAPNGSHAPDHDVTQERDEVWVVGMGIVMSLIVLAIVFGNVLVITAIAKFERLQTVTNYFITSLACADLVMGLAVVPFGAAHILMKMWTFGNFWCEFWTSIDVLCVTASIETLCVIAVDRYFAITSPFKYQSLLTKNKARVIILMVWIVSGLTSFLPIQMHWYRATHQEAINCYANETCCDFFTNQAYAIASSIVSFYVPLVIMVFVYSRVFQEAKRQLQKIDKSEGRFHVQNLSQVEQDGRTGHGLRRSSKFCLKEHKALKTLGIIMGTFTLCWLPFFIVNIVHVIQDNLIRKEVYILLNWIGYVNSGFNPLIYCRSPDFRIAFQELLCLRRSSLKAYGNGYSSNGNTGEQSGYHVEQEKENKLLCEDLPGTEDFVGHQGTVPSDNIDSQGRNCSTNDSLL
Chain of Cytochrome P450 1A2 (Homo sapiens) (P05177 whole entry, looked up): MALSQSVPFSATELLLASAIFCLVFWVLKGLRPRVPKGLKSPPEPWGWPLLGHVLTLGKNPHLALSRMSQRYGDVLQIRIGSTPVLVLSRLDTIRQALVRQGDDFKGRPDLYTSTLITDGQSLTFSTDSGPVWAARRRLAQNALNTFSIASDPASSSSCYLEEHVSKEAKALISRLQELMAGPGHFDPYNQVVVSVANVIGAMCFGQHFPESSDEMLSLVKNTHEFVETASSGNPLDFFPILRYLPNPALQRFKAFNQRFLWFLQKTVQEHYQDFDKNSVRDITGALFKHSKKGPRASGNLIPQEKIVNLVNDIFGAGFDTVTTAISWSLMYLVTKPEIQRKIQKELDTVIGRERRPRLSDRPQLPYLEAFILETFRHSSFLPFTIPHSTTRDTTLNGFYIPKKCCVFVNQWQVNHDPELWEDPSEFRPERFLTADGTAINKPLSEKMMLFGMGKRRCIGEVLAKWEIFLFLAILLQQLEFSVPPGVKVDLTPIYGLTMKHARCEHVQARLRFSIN
Chain of ATP-dependent DNA helicase Q1 (Homo sapiens) (P46063 whole entry, looked up): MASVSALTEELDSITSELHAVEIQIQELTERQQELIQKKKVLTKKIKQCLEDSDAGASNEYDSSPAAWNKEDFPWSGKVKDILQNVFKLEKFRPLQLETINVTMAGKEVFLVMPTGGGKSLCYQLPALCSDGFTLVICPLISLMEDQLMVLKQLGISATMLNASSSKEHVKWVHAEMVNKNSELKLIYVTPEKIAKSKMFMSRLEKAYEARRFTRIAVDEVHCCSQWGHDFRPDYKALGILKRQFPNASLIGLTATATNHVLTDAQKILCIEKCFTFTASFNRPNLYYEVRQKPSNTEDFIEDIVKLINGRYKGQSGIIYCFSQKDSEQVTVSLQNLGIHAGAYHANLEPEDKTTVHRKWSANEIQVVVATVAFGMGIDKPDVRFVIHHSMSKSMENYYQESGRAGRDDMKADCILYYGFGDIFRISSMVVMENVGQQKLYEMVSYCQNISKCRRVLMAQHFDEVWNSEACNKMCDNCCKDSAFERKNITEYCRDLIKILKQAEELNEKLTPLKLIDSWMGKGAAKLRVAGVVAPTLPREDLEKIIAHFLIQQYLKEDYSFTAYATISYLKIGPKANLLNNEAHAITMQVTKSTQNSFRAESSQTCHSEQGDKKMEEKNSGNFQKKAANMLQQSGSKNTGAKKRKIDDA
Chain of 3',5'-cyclic-AMP phosphodiesterase 4B (Homo sapiens) (Q07343 whole entry, looked up): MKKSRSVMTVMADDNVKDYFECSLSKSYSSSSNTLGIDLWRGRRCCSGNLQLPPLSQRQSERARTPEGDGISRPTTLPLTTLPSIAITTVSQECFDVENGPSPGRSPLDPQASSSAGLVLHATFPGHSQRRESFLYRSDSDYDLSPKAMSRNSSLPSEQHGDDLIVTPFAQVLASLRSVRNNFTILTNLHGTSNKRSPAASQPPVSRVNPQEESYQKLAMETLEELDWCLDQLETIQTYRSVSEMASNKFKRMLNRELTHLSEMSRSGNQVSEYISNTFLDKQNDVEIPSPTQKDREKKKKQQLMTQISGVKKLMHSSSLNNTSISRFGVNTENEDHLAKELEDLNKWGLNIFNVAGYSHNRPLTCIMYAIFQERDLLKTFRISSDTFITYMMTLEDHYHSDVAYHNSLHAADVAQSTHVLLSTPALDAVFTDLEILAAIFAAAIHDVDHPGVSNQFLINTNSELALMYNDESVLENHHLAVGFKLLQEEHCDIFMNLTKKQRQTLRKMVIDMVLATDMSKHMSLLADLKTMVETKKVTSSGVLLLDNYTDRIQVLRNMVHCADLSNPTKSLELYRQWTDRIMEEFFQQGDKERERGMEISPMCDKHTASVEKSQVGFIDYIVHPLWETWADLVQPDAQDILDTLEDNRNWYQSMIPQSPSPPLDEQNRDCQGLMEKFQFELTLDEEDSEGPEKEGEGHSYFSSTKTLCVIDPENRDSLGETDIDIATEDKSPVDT

C1CCC(N=C(NC23CC4CC(CC(C4)C2)C3)N2CCOCC2)CC1
-17.8%: max response ([14]; measured here: lipid channel max response)
active: Potency [9] 0.631 µM | Potency [10] 17.8 µM | Potency [17] 7.94 µM | Potency [19] 7.08 µM
inactive: activity change, negative = inhibition [1] 8.68% | Potency [2] | activity, negative = inhibition [3] 17.1% | Potency [4] > 46 µM | Potency [5] > 46 µM | Potency [6] | Potency [7] | outcome [8] | Potency [11] | outcome [12] | outcome [13] | activity change, negative = inhibition ([14]; at 57.5 µM (top of the series)) 1.57% | Potency [15] | Potency [16] | Potency [18] | outcome [20] | Potency [21] | outcome [22] | outcome [23] | Potency [24] | Potency [25] | Potency [26] | Potency [27] | outcome [28] | outcome [29] | outcome [30] | Potency [31] | Potency [32]
-18.7%: max response ([14]; measured here: cell count channel max response)
